What all share (assay): DAPPL (digital affinity profiling via proximity ligation, sequencing); 10 mM Tris-HCl pH 7.5, 50 mM NaCl, 1 mM DTT, 4% glycerol, room temperature, 30 min; GST-TFs on glutathione beads, 16-mer random dsDNA library, 0.1% formaldehyde crosslink after washing; high values mean tight binding
Settings in all cases: protein: recombinant; tags: N-terminal GST; dsDNA, one strand shown

One assay addresses T1, FLI1 (Homo sapiens, UniProt Q01543 1-452).
T1 sequence: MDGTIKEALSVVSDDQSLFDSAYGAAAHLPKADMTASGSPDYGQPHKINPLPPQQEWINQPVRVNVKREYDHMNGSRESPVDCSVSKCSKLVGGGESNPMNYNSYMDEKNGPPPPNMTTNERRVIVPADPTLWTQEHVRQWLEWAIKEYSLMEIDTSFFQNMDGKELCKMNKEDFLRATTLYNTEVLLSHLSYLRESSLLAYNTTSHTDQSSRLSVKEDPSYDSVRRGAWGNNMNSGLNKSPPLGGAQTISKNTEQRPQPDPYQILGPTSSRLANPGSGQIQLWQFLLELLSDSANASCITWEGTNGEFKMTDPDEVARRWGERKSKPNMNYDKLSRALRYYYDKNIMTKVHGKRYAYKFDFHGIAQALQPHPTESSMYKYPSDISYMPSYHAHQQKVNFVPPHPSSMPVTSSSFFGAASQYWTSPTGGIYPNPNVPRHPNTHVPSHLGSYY
Put shortly: (§1)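 Human transcription factors were made in yeast as GST fusions, captured on glutathione beads and barcoded with DNA. With a tag-only sample included, the pool was incubated with 200 nmole of a random double-stranded 16-mer DNA library in Tris/NaCl/DTT/glycerol buffer at room temperature for 30 min, then crosslinked with 0.1% formaldehyde after washing, ligated by proximity, amplified and sequenced. For binding signal, each hexamer's read frequency for a factor is divided by its frequency for the tag-only sample.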

A further assay concerns the target T2, ELK1 (Homo sapiens, UniProt P19419 1-428).
T2 sequence: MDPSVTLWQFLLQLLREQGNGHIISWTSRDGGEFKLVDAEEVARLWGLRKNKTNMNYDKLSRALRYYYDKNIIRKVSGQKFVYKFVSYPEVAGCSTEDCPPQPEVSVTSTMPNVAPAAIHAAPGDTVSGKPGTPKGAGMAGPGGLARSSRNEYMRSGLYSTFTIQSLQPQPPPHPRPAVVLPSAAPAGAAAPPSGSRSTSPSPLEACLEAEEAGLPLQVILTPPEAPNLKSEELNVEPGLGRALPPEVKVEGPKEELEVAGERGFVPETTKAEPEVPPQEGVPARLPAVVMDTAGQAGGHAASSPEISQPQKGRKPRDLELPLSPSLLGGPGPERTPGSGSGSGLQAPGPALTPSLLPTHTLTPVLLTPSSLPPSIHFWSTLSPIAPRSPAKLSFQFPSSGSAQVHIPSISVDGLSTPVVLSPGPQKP
Put shortly:
as §1

The target of another assay is T3, GABPA (Homo sapiens, UniProt Q06546 1-454).
T3 sequence: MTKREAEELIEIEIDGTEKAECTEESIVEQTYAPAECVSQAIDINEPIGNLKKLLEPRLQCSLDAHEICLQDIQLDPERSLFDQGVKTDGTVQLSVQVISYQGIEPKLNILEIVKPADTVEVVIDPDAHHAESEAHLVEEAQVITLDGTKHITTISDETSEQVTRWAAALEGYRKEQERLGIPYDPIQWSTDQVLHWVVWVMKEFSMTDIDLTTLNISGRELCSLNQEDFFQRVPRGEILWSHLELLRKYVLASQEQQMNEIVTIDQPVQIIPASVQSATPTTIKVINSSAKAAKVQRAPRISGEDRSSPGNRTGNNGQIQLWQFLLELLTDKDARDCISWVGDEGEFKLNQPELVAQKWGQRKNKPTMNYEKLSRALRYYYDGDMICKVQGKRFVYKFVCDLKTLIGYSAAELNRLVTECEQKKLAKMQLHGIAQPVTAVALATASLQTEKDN
Put shortly:
as §1

Another assay addresses T4, ERG (Homo sapiens, UniProt P11308 1-479).
T4 sequence: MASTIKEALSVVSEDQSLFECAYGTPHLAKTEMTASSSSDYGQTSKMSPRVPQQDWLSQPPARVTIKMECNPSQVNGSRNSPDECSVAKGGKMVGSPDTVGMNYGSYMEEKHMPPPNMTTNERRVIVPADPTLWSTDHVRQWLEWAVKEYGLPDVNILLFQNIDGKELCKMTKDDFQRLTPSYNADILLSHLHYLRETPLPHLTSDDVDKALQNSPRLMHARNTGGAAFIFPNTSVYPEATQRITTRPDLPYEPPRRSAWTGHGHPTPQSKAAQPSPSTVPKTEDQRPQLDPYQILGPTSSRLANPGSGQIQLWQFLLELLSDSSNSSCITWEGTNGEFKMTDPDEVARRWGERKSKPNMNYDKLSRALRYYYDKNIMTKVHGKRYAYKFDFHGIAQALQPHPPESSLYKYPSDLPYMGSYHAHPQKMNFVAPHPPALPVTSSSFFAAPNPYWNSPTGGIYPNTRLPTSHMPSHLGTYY
Put shortly:
as §1

The next assay concerns the target ELF1 (Homo sapiens, UniProt P32519 1-619). In a few lines:
as §1

A further assay has as its target T5, EHF (Homo sapiens, UniProt Q9NZC4 1-300).
T5 sequence: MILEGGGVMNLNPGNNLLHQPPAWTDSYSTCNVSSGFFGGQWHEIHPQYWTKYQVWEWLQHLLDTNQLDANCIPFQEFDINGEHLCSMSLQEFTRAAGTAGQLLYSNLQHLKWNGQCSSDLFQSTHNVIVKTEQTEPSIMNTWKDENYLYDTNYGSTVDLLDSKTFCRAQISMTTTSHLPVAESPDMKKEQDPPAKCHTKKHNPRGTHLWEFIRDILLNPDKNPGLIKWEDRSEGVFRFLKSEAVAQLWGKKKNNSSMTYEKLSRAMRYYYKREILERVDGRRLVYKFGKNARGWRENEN
In a few lines:
as §1

The next assay deals with SPI1 (Homo sapiens, UniProt P17947 1-270). In a few lines:
as §1

The next assay deals with SPIB (Homo sapiens, UniProt Q01892 1-262). In a few lines: as §1
The target in the next assay is T6, ELK3 (Homo sapiens, UniProt P41970 1-407).
T6 sequence: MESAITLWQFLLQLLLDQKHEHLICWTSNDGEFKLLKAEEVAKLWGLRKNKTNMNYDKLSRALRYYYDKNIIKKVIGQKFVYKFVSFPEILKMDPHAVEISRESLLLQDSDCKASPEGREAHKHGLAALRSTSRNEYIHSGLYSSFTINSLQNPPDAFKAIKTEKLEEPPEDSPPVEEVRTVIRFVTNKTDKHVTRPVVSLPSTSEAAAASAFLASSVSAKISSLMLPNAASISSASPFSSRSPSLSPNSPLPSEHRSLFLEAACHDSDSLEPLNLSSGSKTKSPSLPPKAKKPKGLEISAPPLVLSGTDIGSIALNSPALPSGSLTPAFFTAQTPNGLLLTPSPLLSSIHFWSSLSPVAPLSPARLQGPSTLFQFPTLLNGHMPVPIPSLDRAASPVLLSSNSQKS
In a few lines: as §1

The values below come from paper PMC7862700, “An all-to-all approach to the identification of sequence-specific readers for epigenetic DNA modifications on cytosine”.

Sequence of ELF1 (P32519 whole entry): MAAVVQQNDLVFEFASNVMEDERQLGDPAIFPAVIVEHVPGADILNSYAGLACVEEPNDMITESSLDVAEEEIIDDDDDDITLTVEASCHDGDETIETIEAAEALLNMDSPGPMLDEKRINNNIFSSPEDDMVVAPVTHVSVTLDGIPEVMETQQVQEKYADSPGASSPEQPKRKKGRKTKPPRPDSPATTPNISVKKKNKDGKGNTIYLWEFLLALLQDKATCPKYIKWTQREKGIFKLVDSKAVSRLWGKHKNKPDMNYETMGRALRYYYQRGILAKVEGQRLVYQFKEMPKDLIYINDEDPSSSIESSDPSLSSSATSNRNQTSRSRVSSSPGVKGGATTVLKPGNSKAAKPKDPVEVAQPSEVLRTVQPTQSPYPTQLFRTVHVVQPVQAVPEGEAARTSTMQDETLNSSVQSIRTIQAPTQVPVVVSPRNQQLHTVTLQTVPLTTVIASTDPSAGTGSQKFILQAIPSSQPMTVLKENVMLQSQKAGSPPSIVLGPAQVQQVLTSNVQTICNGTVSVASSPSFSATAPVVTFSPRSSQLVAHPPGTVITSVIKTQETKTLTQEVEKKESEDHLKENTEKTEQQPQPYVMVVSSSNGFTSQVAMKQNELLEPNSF
Sequence of SPIB (Q01892 whole entry): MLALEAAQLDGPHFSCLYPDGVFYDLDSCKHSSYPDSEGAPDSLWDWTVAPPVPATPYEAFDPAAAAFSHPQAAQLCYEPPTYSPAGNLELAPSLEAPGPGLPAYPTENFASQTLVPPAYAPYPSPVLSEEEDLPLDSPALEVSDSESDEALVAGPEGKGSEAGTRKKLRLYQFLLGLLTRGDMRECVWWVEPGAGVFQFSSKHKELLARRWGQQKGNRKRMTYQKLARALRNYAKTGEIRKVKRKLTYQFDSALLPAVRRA

On to CGAACA, for which the binding signal was 1.09 fold enrichment (6-mer frequency, TF over GST control) in the assay with FLI1; 1.08 fold enrichment (6-mer frequency, TF over GST control) in the assay with ELK1; 1.11 fold enrichment (6-mer frequency, TF over GST control) with GABPA; 1.11 fold enrichment (6-mer frequency, TF over GST control) in the assay with ERG; 1.13 fold enrichment (6-mer frequency, TF over GST control) with ELF1; 1.14 fold enrichment (6-mer frequency, TF over GST control) with EHF. Also, the binding signal is 1.15 fold enrichment (6-mer frequency, TF over GST control) with SPI1; 1.19 fold enrichment (6-mer frequency, TF over GST control) with SPIB; 1.09 fold enrichment (6-mer frequency, TF over GST control) with ELK3.
As for GGATTT, the binding signal was 1.33 fold enrichment (6-mer frequency, TF over GST control) with FLI1; 1.25 fold enrichment (6-mer frequency, TF over GST control) in the assay with ELK1; 1.26 fold enrichment (6-mer frequency, TF over GST control) in the assay with GABPA; 1.34 fold enrichment (6-mer frequency, TF over GST control) with ERG; 1.23 fold enrichment (6-mer frequency, TF over GST control) in the assay with ELF1; 1.24 fold enrichment (6-mer frequency, TF over GST control) with EHF. For the same sequence, the binding signal was 1.22 fold enrichment (6-mer frequency, TF over GST control) in the assay with SPI1; 1.29 fold enrichment (6-mer frequency, TF over GST control) in the assay with SPIB; 1.48 fold enrichment (6-mer frequency, TF over GST control) with ELK3.
In the case of CTACCC, the binding signal with FLI1 is 1.27 fold enrichment (6-mer frequency, TF over GST control); in the assay with ELK1, 1.32 fold enrichment (6-mer frequency, TF over GST control); with GABPA, 1.4 fold enrichment (6-mer frequency, TF over GST control); with ERG, 1.36 fold enrichment (6-mer frequency, TF over GST control); in the assay with ELF1 it was 1.33 fold enrichment (6-mer frequency, TF over GST control); in the assay with EHF it was 1.27 fold enrichment (6-mer frequency, TF over GST control). Besides, the binding signal in the assay with SPI1 was 1.31 fold enrichment (6-mer frequency, TF over GST control); with SPIB, 1.34 fold enrichment (6-mer frequency, TF over GST control); with ELK3, 1.31 fold enrichment (6-mer frequency, TF over GST control).
With GTTCGA, the binding signal with FLI1 is 1.13 fold enrichment (6-mer frequency, TF over GST control); in the assay with ELK1 it was 1.12 fold enrichment (6-mer frequency, TF over GST control); with GABPA it was 1.17 fold enrichment (6-mer frequency, TF over GST control); in the assay with ERG, 1.07 fold enrichment (6-mer frequency, TF over GST control); with ELF1, 1.08 fold enrichment (6-mer frequency, TF over GST control); with EHF, 1.14 fold enrichment (6-mer frequency, TF over GST control). In addition, the binding signal with SPI1 was 1.04 fold enrichment (6-mer frequency, TF over GST control); with SPIB, 1.05 fold enrichment (6-mer frequency, TF over GST control); in the assay with ELK3, 1.15 fold enrichment (6-mer frequency, TF over GST control).
As to CGACGT, the binding signal with FLI1 was 1.23 fold enrichment (6-mer frequency, TF over GST control); with ELK1, 1.09 fold enrichment (6-mer frequency, TF over GST control); in the assay with GABPA it was 1.22 fold enrichment (6-mer frequency, TF over GST control); in the assay with ERG, 1.06 fold enrichment (6-mer frequency, TF over GST control); with ELF1, 1.11 fold enrichment (6-mer frequency, TF over GST control); with EHF it was 1.14 fold enrichment (6-mer frequency, TF over GST control). Besides, the binding signal with SPI1 was 1.08 fold enrichment (6-mer frequency, TF over GST control); in the assay with SPIB it was 1 fold enrichment (6-mer frequency, TF over GST control); in the assay with ELK3 it was 1.07 fold enrichment (6-mer frequency, TF over GST control).
AAGCAC: the binding signal with FLI1 was 1.14 fold enrichment (6-mer frequency, TF over GST control); in the assay with ELK1 it was 1.14 fold enrichment (6-mer frequency, TF over GST control); with GABPA it was 1.15 fold enrichment (6-mer frequency, TF over GST control); with ERG it was 1.19 fold enrichment (6-mer frequency, TF over GST control); with ELF1, 1.18 fold enrichment (6-mer frequency, TF over GST control); with EHF, 1.07 fold enrichment (6-mer frequency, TF over GST control). For the same sequence, the binding signal in the assay with SPI1 was 1.18 fold enrichment (6-mer frequency, TF over GST control); with SPIB it was 1.18 fold enrichment (6-mer frequency, TF over GST control); with ELK3, 1.31 fold enrichment (6-mer frequency, TF over GST control).
As for CGGATA, the binding signal with FLI1 was 1.15 fold enrichment (6-mer frequency, TF over GST control); in the assay with ELK1, 1.27 fold enrichment (6-mer frequency, TF over GST control); with GABPA it was 1.09 fold enrichment (6-mer frequency, TF over GST control); in the assay with ERG it was 1.5 fold enrichment (6-mer frequency, TF over GST control); with ELF1, 1.16 fold enrichment (6-mer frequency, TF over GST control); with EHF it was 1.19 fold enrichment (6-mer frequency, TF over GST control). In addition, the binding signal in the assay with SPI1 is 1.1 fold enrichment (6-mer frequency, TF over GST control); in the assay with SPIB, 1.15 fold enrichment (6-mer frequency, TF over GST control); in the assay with ELK3, 1.33 fold enrichment (6-mer frequency, TF over GST control).
Turning to CTGTCC, the binding signal with FLI1 is 1.34 fold enrichment (6-mer frequency, TF over GST control); with ELK1, 1.22 fold enrichment (6-mer frequency, TF over GST control); in the assay with GABPA, 1.29 fold enrichment (6-mer frequency, TF over GST control); in the assay with ERG it was 1.28 fold enrichment (6-mer frequency, TF over GST control); with ELF1 it was 1.28 fold enrichment (6-mer frequency, TF over GST control); with EHF, 1.36 fold enrichment (6-mer frequency, TF over GST control). Besides, the binding signal with SPI1 is 1.25 fold enrichment (6-mer frequency, TF over GST control); with SPIB, 1.27 fold enrichment (6-mer frequency, TF over GST control); with ELK3, 1.1 fold enrichment (6-mer frequency, TF over GST control).
